Screening data (PubChem)
Sampled rows, rich in hits. Any-hit rate of the full collection: about 3.5%.
M1 antag – human CHRM1 antagonism. P11229. CHO-K1 hM1, Fluo-8 calcium fluorescence, ACh EC80 antagonist. inhibition, % at 3 µM. 360,000 tested, 1.3% active;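 active = percent inhibition above its own plate's cutoff, namely the mean of that plate's compound wells plus 3 SD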;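 note: peak over basal fluorescence ratio during 140 s after agonist addition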
SKN-1 inh – inhibitors of C. elegans SKN-1; C. elegans VP596 Pgst-4::GFP/RFP ratio, acrylamide-induced, 24 h; inhibition, % at 21.8 µM; 360,000 tested, 0.49% active; AID 624304;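 active = interference check ratio from 0.5 to 1.5 plus GFP to RFP signal ratio inhibition reaching or exceeding a fixed threshold, cut at about 30% in these data, passing the limit was not always enough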
CHRM1 PAM – potentiates human M1 receptor response to acetylcholine; P11229; CHO-K1 hM1, Fluo-8 calcium fluorescence, ACh EC20; 0% = ACh EC20, 100% = maximal ACh; 360,000 tested, 0.088% active; activation, % at 3 µM; AID 588819; in the data active = activation above about 19%, passing the limit was not always enough
M1 ag – activates human CHRM1 receptor; P11229; CHO-K1 hM1, Fluo-8 calcium fluorescence, agonist mode; 0% DMSO, 100% acetylcholine EC100; activation, % at 3 µM; 360,000 tested, 0.33% active; AID 588814;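 active = activation above the run's mean compound activation plus 3 SD, cut at about 16% in these data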;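 note: peak over basal fluorescence ratio within a 140 s kinetic read after compound addition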
ATG4B inhibitor – inhibitors of human ATG4B cysteine protease | Q9Y4P1 | ATG4B cleavage of LC3-PLA2, NBD-HPC fluorescence, 1 h | 340,000 tested, 0.51% active | inhibition, % at 8.33 µM; in the data active = inhibition above about 40%
Target sequence (Q9Y4P1 whole entry, looked up): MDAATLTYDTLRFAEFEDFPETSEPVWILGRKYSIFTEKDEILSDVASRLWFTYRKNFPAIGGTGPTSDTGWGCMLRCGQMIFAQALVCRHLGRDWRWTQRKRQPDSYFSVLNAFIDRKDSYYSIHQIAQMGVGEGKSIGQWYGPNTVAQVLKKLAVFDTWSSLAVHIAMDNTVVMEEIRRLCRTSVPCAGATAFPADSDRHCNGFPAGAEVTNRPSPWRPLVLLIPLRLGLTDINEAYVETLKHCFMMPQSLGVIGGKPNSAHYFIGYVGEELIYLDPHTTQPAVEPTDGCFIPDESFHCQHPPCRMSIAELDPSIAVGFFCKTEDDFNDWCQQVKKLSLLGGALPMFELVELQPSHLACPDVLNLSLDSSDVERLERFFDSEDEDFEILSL
Myeloid diff MLP – compounds promoting myeloid differentiation; ER-HoxA9 myeloid progenitors, lysozyme-GFP differentiation, flow cytometry; calls only at 10 µM; 360,000 tested, 1% active;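 active = normalized GFP-positive differentiation at or above the plate's own cutoff, the solvent-only control mean plus 3 SD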;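 note: cells exposed to compound for four days before flow analysis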
Of the large screens only hits and unclear results are named; the others gave an inactive call.

O=C(O)CNC(=O)c1ccc(Oc2c(F)c(F)c(Oc3ccc(C(=O)NCC(=O)O)cc3)c(F)c2F)cc1	Myeloid diff MLP active
C#CCOCCOCCOCCNc1nc(N2CCN(C(=O)CCCCCCCCCCNC(=O)[C@H](CCCCN)n3cc(CCO)nn3)CC2)nc(N2CCN(C(=O)CCCCCCCCCCNC(=O)[C@H](CCCCN)n3cc(CCCC(=O)O)nn3)CC2)n1	none
CN1CCN(c2nc(-c3ccc(Cl)c(Cl)c3)nc3ccccc23)CC1	none (no result: ATG4B inhibitor)
Clc1ccc(-c2nnc(-c3ccccc3)c(-c3ccccc3)n2)cc1	none
CC(NC(=S)NCc1ccc(F)cc1)C12CC3CC(CC(C3)C1)C2 (stereo not given)	none (no result: Myeloid diff MLP)
CCSC1=N/C(=C\C=C2/Oc3ccccc3N2CC)C(=O)S1	Myeloid diff MLP active
Cc1ccc(C(=O)NNC(=O)CSc2nnc3c(n2)[nH]c2ccc(F)cc23)cc1	none
CC1CCN(CCCOc2ccc(OCc3ccccc3)cc2)CC1	M1 antag 43
c1ccc(COc2ccc(OCCN3CCCC3)cc2)cc1	none
C=CCN(c1ccccc1)S(=O)(=O)c1cccc(C(=O)NCC(c2ccccc2OC)N2CCCC2)c1 (stereo not given)	M1 antag 50
Cc1ccccc1C(=O)NC1CCN(Cc2ccccc2)CC1	none
O=C(C1CC1)N1CCc2cc(Br)c(S(=O)(=O)N3CCCCCC3)cc21	none
N#C/C(=C/c1ccc(-c2ccc(S(N)(=O)=O)cc2)o1)c1nc2ccccc2s1	M1 antag 59.8, M1 ag 54.3, Myeloid diff MLP active
CCCCCCCCCCCCCCCC[n+]1cccc(C(=O)N(CC)CC)c1	M1 antag 57
COc1ccccc1C(=O)NCC(C)(C)CN=C1NS(=O)(=O)c2ccccc21	none
COCCN(C(=O)c1ccc(-c2ccc([N+](=O)[O-])cc2)o1)c1c(N)n(CC(C)C)c(=O)[nH]c1=O	none
CC(=O)OCCNc1cc(Sc2nc3ccccc3[nH]2)c2nonc2c1[N+](=O)[O-]	Myeloid diff MLP active
COCCNC(=O)C1(C)Cc2c(-c3cccc(NC(C)=O)c3)ccnc2O1 (stereo not given)	none (no result: ATG4B inhibitor)
Cn1c(=O)c(NC2CCCCC2)c2c3c(cccc31)C(=O)c1ccccc1-2	Myeloid diff MLP active
O=C1C=C(c2cccc3c2sc2ccccc23)C[C@@H](c2ccc(F)cc2)C1	none
CN=C1SC(CC(=O)Nc2ccccc2F)C(=O)N1C (stereo not given)	none
CCOC(=O)N1CCN(C(=O)c2cc3c(-c4cccc(OC)c4)nn(C)c3s2)CC1	none
Cc1c(C(=O)NCc2cccc([N+](=O)[O-])c2)sc(=O)n1Cc1ccc(F)cc1	M1 antag 39.2 (no result: ATG4B inhibitor)
O=C(NCC1CCCO1)c1cccc2c1C(=O)c1ccc(N3CCC(Cc4ccccc4)CC3)cc1S2(=O)=O (stereo not given)	M1 antag 38, M1 ag 17
Cc1cc([N+](=O)[O-])ccc1NC(=O)c1ccco1	none
COC(=O)c1c(C)noc1-c1ccc(Cl)cc1	none
CCN(CC)C(=O)C1CCN(S(=O)(=O)c2c(C)noc2/C=C/c2cccc(C)c2)CC1	Myeloid diff MLP active
CCOC(=O)N(C)c1c(CC)nc2c(OCc3ccccc3C)cccn12	none (no result: ATG4B inhibitor)
O=C(N1CCN(CCO)CC1)N1c2ccccc2C=Cc2ccccc21	M1 antag 30.7
CC(=O)N(C)c1ccc(NC(=O)Nc2ccccc2C)cc1	none
Cc1cccc(C)c1-n1nnnc1SCC(=O)N1CCNC1=O	none
O=C(CCCN=C1NS(=O)(=O)c2ccccc21)OCc1cc([N+](=O)[O-])cc2c1OCOC2	Myeloid diff MLP active
CC(N)c1csc(Nc2nncc3ccccc23)n1 (stereo not given)	M1 antag 101.5 (no result: ATG4B inhibitor)
CCN1c2ccccc2NC2C1C(C(C)=O)C(=O)N2c1ccc(Cl)cc1 (stereo not given)	Myeloid diff MLP active
O=C(NCCN1CCOCC1)c1cc2sccc2n1Cc1ccc(Cl)cc1	Myeloid diff MLP active
CC1CCC(C(C)C)C(OC(=O)CSc2nccc(=O)[nH]2)C1 (stereo not given)	none
Cc1sc2nc(COC(=O)c3cccc(S(=O)(=O)N(C)c4ccccc4)c3)[nH]c(=O)c2c1C	Myeloid diff MLP active
CCOc1cc(C(=O)N(CC)CC(=O)Nc2c(F)cccc2F)ccc1OCC(=O)N1CCOCC1	none
CCC(C)N(C)Cc1cccc(C2(O)CCN(S(=O)(=O)c3ccc(F)c(C)c3)CC2)c1 (stereo not given)	M1 antag 81.4
O=C(c1ccco1)N1N=C(C2CCCCC2)CC1(O)C(F)(F)F (stereo not given)	none
COc1ccc(-n2c(-c3ccc(Br)cc3)c[n+]3c2CCc2ccccc2-3)cc1	M1 antag 44.1
CCOC(=O)N1CCN(C(=O)c2ccc3c(c2)NC(=O)/C(=C\c2ccc(OC)c(OC)c2)S3)CC1	M1 antag 51.5
